LASV entry inh: qHTS for Inhibitors of binding or entry into cells for Lassa Virus; Lassa virus pseudotyped entry inhibition, cell-based qHTS; Potency, µM (highest dose often 49.2 µM), inactives show at the top dose activity change, negative = inhibition, usual class: inhibitors; hit rate 4.1% among 18,000
Marburg entry: qHTS for Inhibitors of binding or entry into cells for Marburg Virus; Marburg virus pseudotype entry/binding inhibition, cell-based; Potency, µM (doses to about 49.2 µM), inactives show at the top dose activity change, negative = inhibition, most hits filed as inhibitors; hit rate 6.5% among 18,000
An asterisk follows results filed as active; ! = a repeat was not active; [ ] = dose if it differs, or a comment. An excerpt weighted towards active compounds, which were near 8.6% of everything screened. Calls come from the whole dose curve; tested in HEK293 cells. % is set by controls: 0 for no effect and ±100 for the full control effect; potency is the fitted concentration of half-maximal effect.

Screening C#CC1(O)C(OC)=CC2C(=O)C1C(c1ccccc1)C2C (centres undefined) returned Marburg entry -4%[8.59 µM].
For C[C@@H]1CC[C@H]2C(=O)N(Cc3ccccc3)C[C@H](O)CN2[C@@H]1c1ccc(Br)cc1 the results were LASV entry inh -1%[8.59 µM] and Marburg entry 3%[8.59 µM].
For CC(C)CON=C1C[C@@H](O)[C@@H](O)[C@@H]2[C@H]3C(=O)N(C4CCCCC4)C(=O)[C@@H]3CC[C@@H]12 the results were Marburg entry -20%[8.59 µM].
For CCC1=CC2CN3CCc4c([nH]c5ccccc45)[C@@](C(=O)OC)(C2)[C@@H]13 the results were LASV entry inh inconclusive and Marburg entry 7.9µM*.
`Fc1ccc(-c2ncn(C3CCNCC3)c2-c2ccnc(Oc3ccc4c(c3)OCO4)n2)cc1` gave LASV entry inh inconclusive and Marburg entry 6.3µM*.
COc1ccccc1N1CCN(c2nc(CNC(=O)C3CC34CCCC4)nc3ccccc23)CC1 (centres undefined) was read as LASV entry inh 32µM* and Marburg entry inconclusive.
Screening O=C(OCc1cn([C@H]2CN(C(=O)C3CCCCC3)[C@@H](c3ccccc3)C[C@H]2O)nn1)c1ccccc1 returned LASV entry inh -28% and Marburg entry inconclusive.
`COc1ccc(CN2CCOc3ccc(CN4CCC(O)(c5cccnc5)CC4)cc3C2)cc1OC` gave LASV entry inh -4% and Marburg entry inconclusive.
For CCOc1ccc(/C=C/C(=O)c2cccs2)cc1 the results were LASV entry inh 14% and Marburg entry 6%.
`CCCCCCCC/C=C\CCCCCCCC(=O)N[C@H](CO)Cc1ccc(O)cc1` gave LASV entry inh 14µM* and Marburg entry inconclusive.
C=C(C)C(O)C=Cc1ccc(Br)cc1 (centres undefined) was read as LASV entry inh 35%[8.59 µM] and Marburg entry inconclusive.
Screening C=CCOC(=O)N[C@H](C(C(=O)OC)=C(C)NCc1ccccc1)c1ccc(Br)cc1 returned LASV entry inh -3%[8.59 µM] and Marburg entry 7%[8.59 µM].
For N#Cc1c(NC(=O)c2ccc(F)cc2)sc2c1CCCC2 the results were LASV entry inh 21% and Marburg entry 49%.
Screening CC(C)C[C@@H](C=O)NC(=O)[C@H](CC(C)C)NC(=O)[C@H](CC(C)C)NC(=O)OCc1ccccc1 returned LASV entry inh 3.5µM* and Marburg entry inconclusive.
Screening O=C(NCC1Cc2cccc(-c3ncccn3)c2O1)c1cccc(-c2ccccc2F)c1 (centres undefined) returned LASV entry inh -14% and Marburg entry -1%.
Screening O=C(N/N=C\c1ccccc1O)c1ccccc1O returned LASV entry inh 7.9µM* and Marburg entry 7.1µM*.
CC(C)COCC(CN(Cc1ccccc1)c1ccccc1)N1CCCC1 (centres undefined) was read as LASV entry inh 14µM*! and Marburg entry 6.3µM*.
For C=CC(=O)Nc1cc2c(Nc3ccc(F)c(Cl)c3)ncnc2cc1OCCCN1CCOCC1 the results were LASV entry inh inconclusive and Marburg entry 7.1µM*.
`COCOc1ccc(Br)cc1C(=O)C=Cc1ccc2c(c1)OCO2` gave LASV entry inh -45%[8.59 µM] and Marburg entry 6%[8.59 µM].
For CCC1OC(=O)C[C@@H](O)[C@H](C)[C@@H](O[C@@H]2O[C@H](C)C[C@H](N(C)C)[C@H]2O)[C@@H](CC=O)C[C@@H](C)C(=O)/C=C/[C@]2(C)OC2C1C (some centres undefined) the results were LASV entry inh 25µM* and Marburg entry 8.9µM*.
COc1c(C2=CC(=O)N(C)C2=O)c2c(n1C)C(=O)c1ccccc1C2=O was read as LASV entry inh -24% and Marburg entry 20µM*.
`CCCCCCCCNC(C)C(O)c1ccc(SC(C)C)cc1` (centres undefined) gave LASV entry inh 11µM* and Marburg entry inconclusive.
CCN(CCNC(=O)[C@H]1C=C(OC)C(=O)C[C@H](c2ccccc2)[C@@H]1C)C(C)=O was read as LASV entry inh 3%[8.59 µM] and Marburg entry -18%[8.59 µM].
C=C1[C@@H]2CCN3C(=O)N[C@@H](c4ccccc4)[C@@]1(C(=O)OCC)C23 (some centres undefined) was read as LASV entry inh 17%[8.59 µM] and Marburg entry inconclusive.
`CC[C@@]1([C@@H]2O[C@@H]([C@H]3O[C@@](O)(CO)[C@H](C)C[C@@H]3C)C[C@@H]2C)CC[C@H]([C@]2(C)CC[C@]3(C[C@H](O)[C@@H](C)[C@@H]([C@@H](C)[C@@H](OC)C(C)C(=O)O)O3)O2)O1` (some centres undefined) gave LASV entry inh 0.45µM* and Marburg entry 0.28µM*.
`COc1cc(N2CCN(C(C)C)CC2)ccc1Nc1nc(Nc2ccc(F)cc2C(N)=O)c2cc[nH]c2n1` gave LASV entry inh inconclusive and Marburg entry 14µM*.
CNCC[C@H](Oc1cccc2ccccc12)c1cccs1 was read as LASV entry inh 22µM* and Marburg entry 7.9µM*.
For CN1C[C@H](C(=O)N[C@]2(C)O[C@@]3(O)[C@H]4CCCN4C(=O)[C@H](Cc4ccccc4)N3C2=O)C[C@H]2c3cccc4[nH]cc(c34)C[C@@H]21 the results were LASV entry inh 3% and Marburg entry 31%.
Screening CCN1C(=O)NC(c2cccs2)C(C(C)=O)=C1C (centres undefined) returned LASV entry inh -8%[8.59 µM] and Marburg entry inconclusive.
C=CCOC(=O)C(C(C)=O)[C@@H](NC(=O)OC)c1ccc(Cl)cc1 (some centres undefined) was read as LASV entry inh -4%[8.59 µM] and Marburg entry -10%[8.59 µM].
`CCCN(CCC)C(=O)C(CCC(=O)OCCCN1CCN(CCOC(=O)Cc2c(C)n(C(=O)c3ccc(Cl)cc3)c3ccc(OC)cc23)CC1)NC(=O)c1ccccc1` (centres undefined) gave LASV entry inh 22µM* and Marburg entry 14µM*.
`C=CCN1c2ccccc2[C@]23C[C@@H](C(=O)OC)N(C(=O)Nc4ccccc4F)C2=NC(C(=O)OC)=C(C(=O)OC)[C@H]13` gave LASV entry inh 12%[8.59 µM] and Marburg entry 3%[8.59 µM].
CCOC(=O)c1ccc(OC(=O)CCCCCN=C(N)N)cc1 was read as LASV entry inh -2%[17.8 µM] and Marburg entry 38%[17.8 µM].
CCC1CN2CCC1CC2C(O)c1ccnc2ccc(OC)cc12 (centres undefined) was read as LASV entry inh inconclusive and Marburg entry 20µM*.
CCS(=O)(=O)N1CCC[C@H]2CN3CCc4cc(OC)ccc4[C@@H]3C[C@@H]21 was read as LASV entry inh -6% and Marburg entry 3%.
